Activity calls are given as the source filed them.

One experiment has as its target Albumin (Bos taurus) (UniProt P02769). In words: bovine serum albumin binders on microarray, profiling panel, artefact control for SMM control protein annotation, biochemical, small-molecule microarray, Alexa647 label, 635/667 nm fluorescence (AID 1118).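 Further: score merges 667 nm emission intensity and signal-to-noise per printed compound spot.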 Particulars: BSA-A647 binding, fluorescence 635 nm, higher = more signal.
Experiment [1] in a line: small-molecule microarray binders of probe aXIP, primary screen, biochemical, NeuroSMM set, 635/667 nm fluorescence (AID 1119).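 Further: probe is the protein aXip251-270 applied at 1 µg/mL to compound-printed slides; binding of probe to printed compounds measured as 667 nm fluorescence plus signal to noise.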 Particulars: higher = more signal, called active from +8 up or from −8 down.
A short description of experiment [2]: small-molecule binders of probe aNOTCH3, primary screen, biochemical, small-molecule microarray, 635/667 nm fluorescence (AID 1120).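 Further: probe is a biotin-tagged antibody raised against NOTCH3 rather than NOTCH3 protein; score merges spot fluorescence near 667 nm with spot signal to noise.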 Particulars: higher = more signal.
Experiment [3] is described as follows: small-molecule binders of probe aNOTCH2, primary screen, biochemical, small-molecule microarray, 635/667 nm fluorescence (AID 1121).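 Further: score merges feature fluorescence read at 667 nm with its signal to noise.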 Particulars: higher = more signal.
The target of experiment [4] is Carbonic anhydrase 2 (Homo sapiens) (UniProt P00918). Kind of experiment: CAII small-molecule binders, profiling panel, biochemical, small-molecule microarray, Alexa647-labelled CAII (AID 1122). Particulars: CAII-A647 binding fluorescence, higher = more signal.
Experiment [5] in a line: COS7 lysate on small-molecule microarray, probe aHis, 635 nm (AID 1123).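 Further: z-score combines 667nm fluorescence intensity with signal-to-noise per printed compound spot.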 Particulars: COS7 cell lysate, fluorescence, higher = more signal.
Experiment [6] is described as follows: compound binding in COS7 lysate, probe aLAP1, primary screen, cell lysate, small-molecule microarray (AID 1124).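 Further: lysate comes from COS7 cells expressing LAP1 and is applied at 0.3 µg/mL; score merges spot fluorescence near 667 nm with signal-to-noise over triplicate slides.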 The note with it: probe aLAP1, fluorescence, higher = more signal.
The next experiment deals with Sam68 (KHDRBS1). In words: Sam68 small-molecule binders, primary screen, biochemical, small-molecule microarray, 635 nm fluorescence (AID 1125).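 Further: score merges 667 nm channel intensity with signal to noise over triplicate slides.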 The note with it: small-molecule microarray binding, higher = more signal.
Experiment [7] concerns Chordin-like protein 2 (CHRDL2). In words: CHRDL2 small-molecule binders, primary screen, biochemical, small-molecule microarray, 635 nm fluorescence (AID 1126).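 Further: printed compound slides probed with Chrdl2 protein at 4 µg/mL for 1 h at 4 C; score merges 667 nm emission intensity with signal to noise over three replicate slides.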 Particulars: small-molecule microarray binding, fluorescence 635 nm; higher = more signal.
Experiment [8] deals with Concanavalin-A (Canavalia ensiformis) (UniProt P02866). Kind of experiment: ConA small-molecule binders, primary screen, artefact control for SMM control protein annotation, biochemical, small-molecule microarray, Alexa647 label, 635 nm (AID 1127).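 Further: z combines 667 nm emission intensity with signal-to-noise across three replicate slides.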 Particulars: ConA-A647 binding fluorescence, higher = more signal.
Chain of Concanavalin-A (Canavalia ensiformis) (P02866 whole entry, looked up): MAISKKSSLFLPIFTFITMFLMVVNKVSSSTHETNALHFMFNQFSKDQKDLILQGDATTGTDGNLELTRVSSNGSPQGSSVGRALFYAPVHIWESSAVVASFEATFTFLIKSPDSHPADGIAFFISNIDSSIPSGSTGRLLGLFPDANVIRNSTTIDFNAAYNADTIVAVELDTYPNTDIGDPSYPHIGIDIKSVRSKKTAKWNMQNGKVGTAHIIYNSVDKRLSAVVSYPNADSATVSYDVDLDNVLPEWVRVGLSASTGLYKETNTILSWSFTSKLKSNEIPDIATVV
A short description of experiment [9]: anti-His antibody binders, primary screen, artefact control for SMM control protein annotation, biochemical, small-molecule microarray, 635 nm fluorescence (AID 1128).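 Further: score merges feature fluorescence with signal-to-noise for each printed compound spot.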 The note with it: anti-His Alexa647 antibody binding, higher = more signal.
Experiment [10] relates to Human papillomavirus type 1a E7 protein (residues 1-88). Kind of experiment: HPV1a E7 small-molecule binders, primary screen, biochemical, small-molecule microarray, residues 1-88, 635 nm (AID 1129). Particulars: small-molecule microarray binding, fluorescence 635 nm; higher = more signal.
Experiment [11] addresses Focal adhesion kinase 1 (Homo sapiens) (UniProt Q05397). Kind of experiment: small-molecule microarray binders of FAK, primary screen, biochemical, 635/667 nm fluorescence, BSA, DTT (AID 1130).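 Further: composite of spot emission at 667 nm and signal to noise over triplicate slides.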 The note with it: PTK2 binding, 635 nm fluorescence, higher = more signal.
For experiment [12], the system named is Fibrinogen (Alexa647-labelled). In words: fibrinogen binders on compound microarrays, profiling panel, artefact control for SMM control-protein annotation, biochemical, small-molecule microarray, 635/667 nm fluorescence (AID 1131).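 Further: z-score merges 667 nm fluorescence with per-spot signal-to-noise over triplicate slides.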 The note with it: fibrinogen-A647 binding fluorescence, higher = more signal.
In experiment [13] the target is Follistatin (Homo sapiens) (UniProt P19883). In words: follistatin binders on small-molecule microarrays, primary screen, biochemical, small-molecule microarray, 635/667 nm fluorescence (AID 1132). The note with it: FST binding, 635 nm fluorescence, higher = more signal.
Chain of Follistatin (Homo sapiens) (P19883 whole entry, looked up): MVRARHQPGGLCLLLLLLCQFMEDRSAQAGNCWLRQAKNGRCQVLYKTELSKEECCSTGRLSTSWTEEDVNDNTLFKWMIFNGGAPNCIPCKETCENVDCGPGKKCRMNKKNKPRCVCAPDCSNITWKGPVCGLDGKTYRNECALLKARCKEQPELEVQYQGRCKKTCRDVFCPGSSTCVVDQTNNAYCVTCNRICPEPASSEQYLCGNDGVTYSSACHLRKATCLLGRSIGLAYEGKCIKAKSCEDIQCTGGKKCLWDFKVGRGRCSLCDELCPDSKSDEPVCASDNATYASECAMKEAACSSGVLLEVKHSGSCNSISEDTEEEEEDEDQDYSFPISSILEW
The target in experiment [14] is Fibroblast growth factor 2 (Homo sapiens) (UniProt P09038). Kind of experiment: FGF2 binders on small-molecule microarrays, primary screen, biochemical, small-molecule microarray, 635/667 nm fluorescence (AID 1133). The note with it: small-molecule microarray binding, FGF2, fluorescence 635/667; higher = more signal.
Chain of Fibroblast growth factor 2 (Homo sapiens) (P09038 whole entry, looked up): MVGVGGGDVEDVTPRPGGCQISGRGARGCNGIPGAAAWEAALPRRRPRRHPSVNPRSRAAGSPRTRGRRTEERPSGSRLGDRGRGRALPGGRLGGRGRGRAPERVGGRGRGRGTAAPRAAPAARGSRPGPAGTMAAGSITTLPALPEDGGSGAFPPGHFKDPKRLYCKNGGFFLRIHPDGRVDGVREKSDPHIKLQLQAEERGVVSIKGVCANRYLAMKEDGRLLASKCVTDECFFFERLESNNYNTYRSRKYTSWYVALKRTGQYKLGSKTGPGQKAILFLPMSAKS
The nature of experiment [15]: mitochondrial membrane potential change in A549 cells, profiling panel, cell-based, JC-1 fluorescence, basal, 24 h, 100 nL (AID 1138).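 Further: A549 lung adenocarcinoma cells under basal conditions with no added stimulus; test concentration not given here.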 The note with it: higher = more signal.
The test system of another experiment is Lefty1. Kind of experiment: Lefty1 binders on small-molecule microarrays, primary screen, biochemical, small-molecule microarray, 635/667 nm fluorescence (AID 1139). The note with it: small-molecule microarray binding, fluorescence 635/667; higher = more signal.
Experiment [16] relates to wheat germ agglutinin (Triticum aestivum), Alexa647-labelled. In words: wheat germ agglutinin binders on compound microarrays, profiling panel, artefact control for SMM control-protein annotation, biochemical, small-molecule microarray, 635/667 nm fluorescence (AID 1140).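 Further: score merges 667 nm feature emission with signal to noise over triplicate slides.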 The note with it: WGA-A647 binding, 635 nm fluorescence, higher = more signal.
In experiment [17] the target is Luciferin 4-monooxygenase (Photinus pyralis) (UniProt P08659). Kind of experiment: firefly luciferase enzyme inhibitors, primary screen, biochemical, luminescence, purified enzyme, 2006 set (AID 1141).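 Further: cell-free assay with purified firefly luciferase at 100 ng per well in PBS; test concentration not given here.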 The note with it: SteadyGlo luminescence, 30 min, higher = more signal, called active from +8 up or from −8 down.
Chain of Luciferin 4-monooxygenase (Photinus pyralis) (P08659 whole entry, looked up): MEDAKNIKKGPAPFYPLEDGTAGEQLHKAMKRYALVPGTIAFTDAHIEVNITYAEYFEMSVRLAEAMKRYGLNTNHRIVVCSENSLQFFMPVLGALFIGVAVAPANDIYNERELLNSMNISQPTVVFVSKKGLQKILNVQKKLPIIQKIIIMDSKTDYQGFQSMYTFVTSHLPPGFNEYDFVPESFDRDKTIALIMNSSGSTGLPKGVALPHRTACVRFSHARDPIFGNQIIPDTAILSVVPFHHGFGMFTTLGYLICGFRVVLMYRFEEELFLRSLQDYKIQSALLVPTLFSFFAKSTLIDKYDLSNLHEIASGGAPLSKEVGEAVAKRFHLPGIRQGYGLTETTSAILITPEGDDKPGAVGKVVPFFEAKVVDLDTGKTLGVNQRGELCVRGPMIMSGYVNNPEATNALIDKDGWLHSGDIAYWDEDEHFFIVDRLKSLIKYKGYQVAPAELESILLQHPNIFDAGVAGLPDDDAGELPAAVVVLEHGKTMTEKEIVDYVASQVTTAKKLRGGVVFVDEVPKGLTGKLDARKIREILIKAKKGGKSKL

Chain of Albumin (Bos taurus) (P02769 whole entry, looked up): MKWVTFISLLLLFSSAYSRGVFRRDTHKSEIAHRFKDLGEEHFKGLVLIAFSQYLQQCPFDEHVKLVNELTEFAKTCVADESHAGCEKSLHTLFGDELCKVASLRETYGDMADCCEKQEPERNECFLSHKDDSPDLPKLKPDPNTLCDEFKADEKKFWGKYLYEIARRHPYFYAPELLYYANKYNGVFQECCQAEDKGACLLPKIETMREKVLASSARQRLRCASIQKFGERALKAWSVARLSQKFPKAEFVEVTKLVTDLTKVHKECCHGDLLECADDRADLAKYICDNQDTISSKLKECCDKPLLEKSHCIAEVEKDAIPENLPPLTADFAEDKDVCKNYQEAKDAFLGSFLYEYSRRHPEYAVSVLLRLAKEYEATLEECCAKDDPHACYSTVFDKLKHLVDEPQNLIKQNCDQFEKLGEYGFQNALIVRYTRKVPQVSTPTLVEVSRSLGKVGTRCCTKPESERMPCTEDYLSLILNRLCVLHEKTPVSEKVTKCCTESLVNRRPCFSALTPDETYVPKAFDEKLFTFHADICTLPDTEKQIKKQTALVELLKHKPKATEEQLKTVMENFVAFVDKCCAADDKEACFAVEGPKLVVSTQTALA
Chain of Focal adhesion kinase 1 (Homo sapiens) (Q05397 whole entry, looked up): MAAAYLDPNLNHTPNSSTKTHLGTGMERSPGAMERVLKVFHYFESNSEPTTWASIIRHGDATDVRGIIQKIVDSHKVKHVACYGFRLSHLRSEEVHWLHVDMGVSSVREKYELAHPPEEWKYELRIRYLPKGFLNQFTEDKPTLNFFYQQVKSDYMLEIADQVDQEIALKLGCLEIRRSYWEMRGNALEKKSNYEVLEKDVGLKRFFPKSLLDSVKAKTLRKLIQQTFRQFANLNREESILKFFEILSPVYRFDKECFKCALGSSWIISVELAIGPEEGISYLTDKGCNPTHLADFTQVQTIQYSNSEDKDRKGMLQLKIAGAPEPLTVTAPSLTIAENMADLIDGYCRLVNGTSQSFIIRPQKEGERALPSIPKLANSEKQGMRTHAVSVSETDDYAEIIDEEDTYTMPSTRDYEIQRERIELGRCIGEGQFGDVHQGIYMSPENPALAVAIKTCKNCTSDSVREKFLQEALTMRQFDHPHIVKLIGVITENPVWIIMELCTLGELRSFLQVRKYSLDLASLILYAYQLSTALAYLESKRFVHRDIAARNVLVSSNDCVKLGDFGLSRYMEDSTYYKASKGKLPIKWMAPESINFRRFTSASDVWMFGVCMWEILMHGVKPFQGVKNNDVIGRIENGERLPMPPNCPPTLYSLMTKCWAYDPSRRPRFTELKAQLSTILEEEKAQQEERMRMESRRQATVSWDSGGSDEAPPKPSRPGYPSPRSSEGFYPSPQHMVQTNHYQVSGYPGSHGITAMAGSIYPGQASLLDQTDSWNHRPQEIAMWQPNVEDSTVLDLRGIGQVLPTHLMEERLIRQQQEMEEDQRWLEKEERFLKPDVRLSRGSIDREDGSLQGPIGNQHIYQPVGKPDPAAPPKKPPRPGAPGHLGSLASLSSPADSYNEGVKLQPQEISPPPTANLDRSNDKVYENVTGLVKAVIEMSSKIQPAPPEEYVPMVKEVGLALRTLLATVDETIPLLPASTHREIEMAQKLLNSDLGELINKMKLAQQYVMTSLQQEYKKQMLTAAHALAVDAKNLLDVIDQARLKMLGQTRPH

With `CC(C)[Si]1(C(C)C)OCc2cc(C3CC3)nc(-c3ccccc3)c21`, the composite z-score with Albumin (Bos taurus) is -0.613; in experiment [2] it was -0.295; in experiment [3], -0.12; in experiment [4], 0.112; in [5], -0.57; in [6], -0.683. The composite z-score was -0.124 in the experiment with Sam68 (KHDRBS1); -0.161 in experiment [7]; -0.26 in [8]; -1.42 in [9]; -0.722 in experiment [10]; -0.294 in experiment [11]. In addition, the composite z-score in experiment [12] is -0.742; in experiment [13], 0.441; in experiment [14], -0.5; in the experiment on Lefty1, -0.165; in [16], -0.625. Moreover, in experiment [1], the composite Z-score was -0.536 (inactive). For the same molecule, the figures for the z-score in experiment [15] and in [17] were 0.325 and -0.525 (inactive), respectively.

With `CC(C)C[C@@H]1NC(=O)[C@H]2C[C@@H](C(=O)NCCCCCC[N+](C)(C)C)[C@@H](c3ccc(O)cc3)N2C1=O`, the composite z-score with Albumin (Bos taurus) was 0.34; in experiment [2] it was -0.126; in experiment [3], -0.164; in [4] it was 0.717; in experiment [5] it was 0.439; in experiment [6], 0.102. The composite z-score in the experiment on Sam68 (KHDRBS1) was -0.907; in experiment [7], 0.362; in experiment [8], 0.452; in experiment [9], 2.28; in [10], -0.194; in experiment [11], -0.188. Moreover, the composite z-score was -1.44 in experiment [12]; 1.16 in [13]; 0.839 in experiment [14]; 0.467 in the experiment with Lefty1; 0.952 in [16]. For the same molecule, the composite Z-score in [1] is 0.448 (inactive). Also, the z-score in experiment [15] is -0.603; in [17], 0.779 (inactive).

Take `C=C(C(=O)CC[C@H](OC(=O)c1ccccc1-c1ccccc1C(=O)O)c1ccc(CO)o1)C(C)C`: the composite z-score in the experiment with Albumin (Bos taurus) is 0.178; in experiment [2], -0.068; in [3], -0.0986; in [4], 0.368; in experiment [5], 0.23; in experiment [6] it was 1.47. For the same molecule, the composite z-score turned out to be 1.26 in the experiment on Sam68 (KHDRBS1); 0.442 in experiment [7]; 1.07 in experiment [8]; 2.61 in [9]; 0.0323 in experiment [10]; 0.0321 in experiment [11]. In addition, the composite z-score in experiment [12] was determined as 0.531; in [13], 1.27; in [14], 1.46; in the experiment with Lefty1, 1.04; in experiment [16], 0.0123. Moreover, the composite Z-score in [1] is -0.555 (inactive). In addition, the z-score was -0.528 in experiment [15] and -1.75 (inactive) in [17].

Consider `COc1ccc(-c2ccccc2[C@@H]2N[C@H](C(=O)O)CC[C@H]2C)cc1`, for which the composite z-score is -0.497 with Albumin (Bos taurus); -0.0647 in experiment [2]; -0.131 in experiment [3]; 0.0441 in experiment [4]; 0.711 in [5]; -0.423 in experiment [6]. The composite z-score amounted to 0.297 in the experiment on Sam68 (KHDRBS1); 0.456 in experiment [7]; 0.301 in [8]; 0.351 in [9]; 0.449 in [10]; 0.671 in experiment [11]. Further, the composite z-score in experiment [12] is 0.0159; in experiment [13], 0.107; in [14], 0.364; in the experiment with Lefty1, 0.404; in experiment [16], -0.361. The composite Z-score in [1] was 0.3 (inactive). For the same molecule, the z-score in experiment [15] was -0.568; in experiment [17], -0.739 (inactive).

`CN(C)CCCC[C@@H]1NC(=O)[C@@H]2C[C@H](C(=O)O)[C@H](c3ccc(O)cc3)N2C1=O`: the composite z-score in the experiment with Albumin (Bos taurus) was -1.07; in experiment [2], 0.237; in [3], -0.117; in experiment [4], 0.398; in [5] it was 0.917; in experiment [6] it was 0.324. The composite z-score in the experiment on Sam68 (KHDRBS1) stood at 0.916; in [7] it was 0.917; in experiment [8], 1.12; in [9], 1.34; in [10], 0.704; in [11] it was 0.324. The composite z-score amounted to 0.166 in experiment [12]; 1.37 in experiment [13]; 1.35 in experiment [14]; 1.64 in the experiment with Lefty1; 0.176 in experiment [16]. Besides, the composite Z-score in experiment [1] was 0.361 (inactive). Besides, the z-score in experiment [15] was -0.0467; in experiment [17], -0.486 (inactive).

Consider `Cc1ccc(S[C@]2(C(=O)NCCCN(C)C)CC(=O)N(C3CCCCC3)[C@@H]2c2ccc(CO)cc2I)cc1`, for which the composite z-score in the experiment with Albumin (Bos taurus) is -1.58; in experiment [2] it was 0.0836; in [3], -0.107; in experiment [4], 0.442; in experiment [5], 1.51; in experiment [6] it was 0.379. Further, the composite z-score in the experiment on Sam68 (KHDRBS1) was -0.171; in [7], -0.801; in experiment [8] it was -1.49; in experiment [9], 0.731; in experiment [10], -0.171; in experiment [11] it was -0.471. For the same molecule, the composite z-score was -1.32 in experiment [12]; -0.351 in experiment [13]; -0.29 in [14]; -0.695 in the experiment on Lefty1; -1.54 in [16]. In experiment [1], the composite Z-score was -0.102 (inactive). Moreover, the results for the z-score in experiment [15] and in experiment [17] were 3.41 and -1.38 (inactive), respectively.

The values above are taken from PubChem BioAssay.
